Chronic BCR inh: qHTS Assay to Find Inhibitors of Chronic Active B-Cell Receptor Signaling; hit rate 0.05% among 340,000; Potency, µM (top dose mostly 46.1 µM), most hits filed as inhibitors; AID 493014, 2011; ABC-DLBCL IkBa-CBG/CBR reporter, luminescence ratio, 4 h; active = well fitted inhibition curve with a large enough effect in the signal ratio, with a control signal flat, not every such curve was filed as active; inconclusive = small, poorly fitted or top-dose-only effect, or effect the other way, or a change in a side signal; the % refers to the signal ratio
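Concentration-response series (up to 46 uM) were applied to TMD8 dual-reporter cells for 4 h at 37C with doxycycline. Green/red ratio, after filter-overlap correction, defined %Activity; red signal alone was normalised to basal cells and zero luminescence.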
ALOX12 inh: Primary qHTS assay for inhibitors of human arachidonate 12S-lipoxygenase (ALOX12): Round 2 | Polyunsaturated fatty acid lipoxygenase ALOX12 (Homo sapiens), P18054 | purified 12hLO, xylenol orange hydroperoxide absorbance | Potency, µM (titrated, usually from 108 µM), usual class: inhibitors | hit rate 1.1% among 580,000 | AID 1671190, 2021
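Hydroperoxide product was detected by ferrous iron/xylenol orange as the 573 to 405 nm absorbance ratio. Arachidonic acid at 40 uM (final) was turned over for 30 min at room temperature by 150 nM human 12hLO, pH 7.0 Hepes buffer, after 15 min compound preincubation.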
Glioma ERSR ind: qHTS for Inducers of the Endoplasmic Reticulum Stress Response (ERSR) in Human Glioma: qHTS. U87-MG GRP78 promoter luciferase reporter, 16 h. Potency, µM, actives largely listed as activators. hit rate 0.02% among 420,000. AID 602332, 2012; also: series mostly up to about 76 µM; nearly all actives have a fitted effect of over 35% in size
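Stably transfected U87-MG glioma cells carrying a GRP78-based luciferase sensor; 16 h compound incubation. Luminescence end-point read 10 min after Bright-Glo addition at room temperature.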
Anesthetic bind: qHTS Assay for Identification of Novel General Anesthetics; Ferritin light chain (Equus caballus), P02791; apoferritin/1-aminoanthracene competitive binding, fluorescence; Potency, µM (titrated, usually from 77.5 µM), usual class: inhibitors; hit rate 0.074% among 350,000; also: nearly all actives have a fitted effect of over 20% in size
Target sequence (P02791 2-175 limits assumed): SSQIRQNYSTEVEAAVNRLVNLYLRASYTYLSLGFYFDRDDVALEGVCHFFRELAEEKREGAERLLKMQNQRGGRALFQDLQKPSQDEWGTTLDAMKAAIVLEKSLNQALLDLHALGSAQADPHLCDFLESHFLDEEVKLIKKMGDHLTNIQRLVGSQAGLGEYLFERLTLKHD
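Concentration-response curves derived by four-parameter Hill fitting of normalized fluorescence, where compounds displaced 1-AMA from 10 uM horse apoferritin following a brief 10 min room-temperature incubation; propofol titration acted as positive control.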
Of the large screens only hits and unclear results are named; the others gave an inactive call. Compounds with a hit are over-represented: about 1.1% of the library has one in this group of screens. Unless noted, calls follow the shape of the dose curve; as a rule, active = well fitted curve in the direction sought with a large enough effect; inconclusive = small, poorly fitted or top-dose-only effect, or another doubt; inactive = no such curve, though single readings can be large; an effect the other way counts as inactive or inconclusive.

Cc1ccc(C(=O)N/N=C\c2ccc(-c3ccc(Cl)c(Cl)c3)o2)cn1	none
CCc1cccc(NC(=S)N(CCOC)C(C)c2ccco2)c1 (configuration not stated)	none
O=C(CSc1ccccn1)c1ccc(C2CC2(Cl)Cl)cc1 (configuration not stated)	none (no result: Chronic BCR inh, Glioma ERSR ind, Anesthetic bind)
CCn1c(-c2cccc(Cl)c2)n[nH]c1=S	ALOX12 inh 28.2µM
CCn1c2c(c(C)cc1=O)C(=O)CC(C)(C)C2	none
Cc1ccc(N2N=C(c3ccc(F)cc3)CC2c2ccco2)cc1 (configuration not stated)	Chronic BCR inh inconclusive, ALOX12 inh 25µM
CC/C=C(/C)C(=O)NC(C)CN1CCOCC1 (configuration not stated)	none (no result: Chronic BCR inh, Glioma ERSR ind, Anesthetic bind)
CCn1c(-c2cc(Br)ccc2O)n[nH]c1=S	ALOX12 inh 44.7µM (no result: Chronic BCR inh, Anesthetic bind)
C#CCOCCOCCOCCNc1nc(N2CCN(C(=O)[C@H](CCCCN)n3cc(CC(C)O)nn3)CC2)nc(N2CCN(C(=O)[C@H](CCCCN)n3cc(CC(C)O)nn3)CC2)n1 (some centres not stated)	ALOX12 inh 13µM (no result: Anesthetic bind)
O=C(CSc1nc2ccccc2s1)Nc1ccc(F)c(F)c1	ALOX12 inh 35.5µM (no result: Chronic BCR inh, Glioma ERSR ind, Anesthetic bind)
O=C(CSc1nc2ccccc2s1)Nc1ccc(F)cc1F	none (no result: Chronic BCR inh, Glioma ERSR ind, Anesthetic bind)
Cc1[nH]c2ccc(-c3n[nH]c(=S)n3C)cc2c1C	ALOX12 inh inconclusive
COc1cccc(C(=O)NC2CCCN(c3cc(-c4ccc(F)cc4)[nH]n3)C2)c1 (configuration not stated)	none (no result: Chronic BCR inh, Glioma ERSR ind, Anesthetic bind)
NNC(=O)CNC(=O)c1cccc(Br)c1	Anesthetic bind 28µM
CCn1c(-c2ccc(C(C)(C)C)cc2)n[nH]c1=S	ALOX12 inh 15.8µM
COc1ccccc1N1CCN(CC(=O)c2ccc(F)cc2)CC1	Chronic BCR inh inconclusive, ALOX12 inh 1.1µM
Cc1cc(Cl)ccc1Nc1nc(NCc2ccc3c(c2)OCO3)nc2nccnc12	none (no result: Chronic BCR inh, Glioma ERSR ind, Anesthetic bind)
O=C(/C=C/c1ccc(-c2ccc(Cl)c(Cl)c2)o1)c1ccc(Br)cc1	ALOX12 inh 13µM (no result: Chronic BCR inh, Glioma ERSR ind, Anesthetic bind)
Cc1cccc(C)c1NC(=O)CN(CC(=O)Nc1c(C)cccc1C)Cc1nc2ccccc2o1	none (no result: Chronic BCR inh, Glioma ERSR ind, Anesthetic bind)
CCOc1ccc(NC(=O)c2c(NCc3cccs3)sc3c2CCC(C)C3)cc1 (configuration not stated)	none
COc1ccc(CC(=O)N(C)C2CCc3ccccc3C2)cc1 (configuration not stated)	none (no result: Chronic BCR inh, Glioma ERSR ind, Anesthetic bind)
CCC(=O)Nc1ccc2nc(SCc3ccc(F)cc3)sc2c1	ALOX12 inh 14.1µM (no result: Chronic BCR inh, Glioma ERSR ind, Anesthetic bind)
CN(C)S(=O)(=O)c1ccc(Cl)c(C(=O)Nc2cc(Cl)cc3cccnc23)c1	none (no result: Chronic BCR inh, Glioma ERSR ind, Anesthetic bind)
COc1ccc(C(=O)Nc2ccc3oc(=O)ccc3c2)cc1	none (no result: Chronic BCR inh, Glioma ERSR ind, Anesthetic bind)
Cc1ccc(C(=O)/C=C/c2ccc(-c3ccccc3Br)o2)cc1	ALOX12 inh 1.1µM (no result: Chronic BCR inh, Glioma ERSR ind, Anesthetic bind)
COc1cc2c(cc1OC)C(c1cc(Br)ccc1F)N(C(=O)CCl)CC2 (configuration not stated)	Chronic BCR inh inconclusive, ALOX12 inh 16µM
CCCCCCn1nc(C(=O)N(C)Cc2cccc(OC)c2)c2ccccc2c1=O	none (no result: Chronic BCR inh, Glioma ERSR ind, Anesthetic bind)
O=C1CSC(c2cn(-c3ccccc3)nc2-c2cc3ccccc3o2)N1Cc1ccccc1 (configuration not stated)	Chronic BCR inh inconclusive
CCN(CC)S(=O)(=O)c1cccc(-c2n[nH]c(=S)n2CC(C)C)c1	ALOX12 inh 31.6µM
Cc1nc(NC(=O)CSc2nc3ccccc3s2)sc1C(=O)N(C)C	Chronic BCR inh inconclusive, ALOX12 inh 39.8µM
CCn1c(C)c2c([n+]1CC)CC(C)(C)CC2=O	Chronic BCR inh inconclusive, ALOX12 inh 12.6µM
CCOc1ccccc1OCC(=O)Nc1cccc2cccnc12	none (no result: Chronic BCR inh, Glioma ERSR ind, Anesthetic bind)
CN(CCC(O)c1ccccc1)Cc1cn(-c2ccccc2)nn1 (configuration not stated)	none (no result: Chronic BCR inh, Glioma ERSR ind, Anesthetic bind)
Cc1nc2ccccc2c(C)c1CC(=O)NC(C)(C)C	none (no result: Chronic BCR inh, Glioma ERSR ind, Anesthetic bind)
CCc1cccc(NC(=S)N(CCC(C)C)C(C)c2cccs2)c1 (configuration not stated)	ALOX12 inh 40µM (no result: Chronic BCR inh, Glioma ERSR ind, Anesthetic bind)
COc1cccc2c(N/N=C/c3ccc(O)c(O)c3)cc(C)nc12	ALOX12 inh 20µM
COc1ccc(C2NC(=O)C(C#N)=C(S)N2c2ccccc2)cc1OC (configuration not stated)	Chronic BCR inh inconclusive, ALOX12 inh inconclusive
O=C(COc1ccccc1Cl)Nc1ccc(-c2nc3ccccc3o2)cc1	none (no result: Chronic BCR inh, Glioma ERSR ind, Anesthetic bind)
COc1cc(/C=C(/C#N)c2ccc(Cl)cc2)ccc1OC(C)C	none (no result: Chronic BCR inh, Glioma ERSR ind, Anesthetic bind)
CC[C@@]1(C(=O)OC)N[C@H](CN(C)C(=O)c2ccccc2)[C@@H]2C(=O)N(C)C(=O)[C@@H]21	none (no result: Anesthetic bind)
CCOC(=O)c1c(C)[nH]c(-c2csc(C)n2)c1C	Chronic BCR inh inconclusive
CC1(O)C(=O)C=C2C=C(CCCCOCc3ccccc3)OC=C2C1=O (configuration not stated)	none (no result: Chronic BCR inh, ALOX12 inh)
CCOC(=O)C1=C(CN2CCCCC2)NC(=O)NC1c1ccc(C)cc1 (configuration not stated)	ALOX12 inh inconclusive (no result: Chronic BCR inh)
O=C(/C=C/c1ccc(-c2ccccc2Cl)o1)c1ccc2ccccc2c1	ALOX12 inh 1µM (no result: Chronic BCR inh, Glioma ERSR ind, Anesthetic bind)
COC(=O)c1c(C)[nH]c(-c2csc(NC3CC3)n2)c1C	ALOX12 inh 31.6µM (no result: Chronic BCR inh, Glioma ERSR ind, Anesthetic bind)
